# Screening results deposited in PubChem by several laboratories.
# This is a sample that favours compounds with a hit; in the whole collection about 2.2% have one here.
# Ba/F3 V617F tox = loss of viability in JAK2V617F-driven Ba/F3 cells | AID 1446 | Ba/F3 EpoR-JAK2V617F viability, ATP luminescence | 220,000 compounds, 1.1% hits | inhibition, % at 5.6 µM;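 active = inhibition above the campaign mean plus 3 SD over all tested compounds, cut at about 24% in these data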;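 also: cytokine-independent growth of Ba/F3 cells driven by EpoR plus mutant JAK2; 0% = DMSO-treated cells and 100% = JAK inhibitor I control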
# aSyn 5UTR inh = 5' untranslated region of α-synuclein, MLPCN primary screen; alpha-synuclein 5'UTR reporter, inhibitor activity; inhibition, % (tested at 7.5 µM); 300,000 compounds, 0.82% hits; AID 1813; in the data active = inhibition above about 60%;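 also: H4 neuroglioblastoma cells stably carrying SNCA 5'UTR luciferase fusion; 0% = DMSO wells and 100% = positive control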
# APP 5UTR inh = APP translation inhibition | AID 1285 | inhibition, % at 2 µM | SH-SY5Y APP 5'UTR-luciferase reporter, luminescence | 190,000 compounds, 0.82% hits;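 active = inhibition above a set limit, derived from the sample mean plus 3 SD, cut at about 45% in these data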
# KLF5 inhibitor = kruppel-like factor 5 inhibition; DLD-1 KLF5 promoter-luciferase reporter, luminescence; inhibition, % at 5 µM; 290,000 compounds, 0.23% hits; AID 1700;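 active = inhibition above a per-plate limit of that plate's mean compound inhibition plus 3 SD, cut at about 60% in these data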;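 also: 0% = DMSO wells and 100% = LY294002 at 200 µM; higher means less KLF5 promoter-driven luciferase light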
# BaF3 tox = counter-screen for JAK2V617F inhibitors: parental Ba/F3 viability inhibitors; 220,000 compounds, 1.1% hits; CellTiter-Glo ATP luminescence; AID 1486; inhibition, % at 5.6 µM;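 active = inhibition above a per-campaign cutoff, the mean inhibition of all tested compounds plus 3 SD, cut at about 27% in these data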;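 also: 0% = DMSO wells and 100% = JAK Inhibitor I control wells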
# IEC-6 tox = kills IEC-6 intestinal cells in KLF5 counter-screen; IEC-6 cytotoxicity, luminescence viability; inhibition, % at 5 µM; 290,000 compounds, 0.78% hits; AID 1825;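 also: 0% = plate median of test compound wells and 100% = cytotoxic reference compound wells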
# IEC-6 cytotox cf = IEC-6 cytotoxicity, confirmation assay. shares compounds with IEC-6 tox. IEC-6 rat intestinal epithelial viability, luminescence. inhibition, % at 5 µM. 1,900 compounds, 63% hits;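 also: 0% = vehicle and 100% = reference cytotoxic drug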
# Numbers without * were called inactive; u = inconclusive; x = not tested or not shown. Rule as the data show it, unless noted: active = inhibition above about 22%; inactive = the rest.
SMILES,Ba/F3 V617F tox,aSyn 5UTR inh,APP 5UTR inh,KLF5 inhibitor,BaF3 tox,IEC-6 tox,IEC-6 cytotox cf
COc1cccc(C2=CC(c3ccccc3)n3nnnc3N2)c1 (stereo unspecified),3,-28,2,21,0,28*,32*
COc1cccc(C(=O)COc2ccc3c(C)cc(=O)oc3c2)c1,x,-106,x,-34,x,28*,18
COc1ccccc1NC(=O)N1CCC(c2nc3cc(C)c(C)cc3[nH]2)CC1,83*,74*,58*,47,81*,82*,59*
O=C(Nc1ccc(N2CCCC2)cc1)c1cc(Cl)ccc1Cl,x,-241,x,-28,x,56*,27*
Cc1ccccc1NC(=O)c1ccc([N+](=O)[O-])o1,-3,-48,-2,-53,-2,20,x
CCCc1nnc(NC(=O)CCC(=O)Nc2ccc(Br)cc2)s1,x,-32,x,-18,x,-2,x
CC#CC(=O)N1CCC(CCc2ccccc2)(C(=O)OCC)CC1,-1,u,-12,6,0,27*,12
COc1ccccc1CNS(=O)(=O)c1ccc(-c2cnc(C3CC3)o2)cc1,x,61,x,55,x,69*,54*
Cn1cnnc1SCC(=O)NCc1ccccc1,1,-23,14,-4,1,-5,x
C/C(N)=C(/C#N)C(=O)CN1C(=O)NC(Cc2c[nH]c3ccccc23)C1=O (stereo unspecified),x,8,x,-14,x,1,x
Cc1ccc(CSCC(=O)NCc2cccnc2)cc1,2,5,9,34,10,-2,x
COc1ccc(-n2nc(C(=O)NCC(=O)N3CCN(Cc4ccccc4)CC3)c3ccccc3c2=O)c(OC)c1,x,-2,x,12,x,10,x
COc1ccc(NC(=S)N2CCC(C(=O)c3ccc(OC)cc3)CC2)cc1,x,4,x,-23,x,2,x
COc1cc(NC2CCCCC2O)c2nc(-c3ccc(Cl)cc3)ccc2c1 (stereo unspecified),-3,-94,x,-52,0,23*,11
CC(C)(C)c1ccc(C(=O)Nc2ccc(C(=O)NCc3cccnc3)cc2)cc1,x,57,x,20,x,98*,91*
CN(c1ccc(C(=O)NCCCn2ccnc2)cc1)S(C)(=O)=O,x,6,x,7,x,6,x
COc1ccc(OC)c(-c2cc(-c3cccnc3)nc(N)c2C#N)c1,84*,0,x,30,45*,35*,52*
CCOc1cc(/C=N/NC(=O)C(=O)NCc2ccc3c(c2)OCO3)ccc1OCC(=O)N1CCOCC1,x,0,x,-20,x,-1,x
O=C(O)c1ccc(N/N=C/c2cc3ccccc3nc2Cl)cc1,12,-143,x,-76,1,22*,31*
C=CCN(C(=O)Nc1ccc(F)cc1)C1CC(=O)N(c2ccc(OC)cc2)C1=O (stereo unspecified),0,x,21,-11,-1,6,x
CCc1nnc(NC(=O)c2nc(S(=O)(=O)Cc3ccccc3)ncc2Cl)s1,x,-24,x,9,x,34*,7
COC(=O)Cc1c(C)c2ccc(OCC(=O)NC3CCS(=O)(=O)C3)cc2oc1=O (stereo unspecified),x,8,x,-5,x,-4,x
O=C(CN1CCN(C(=O)C2CCCO2)CC1)Nc1ccc(Cl)cc1 (stereo unspecified),x,8,x,-6,x,-10,x
COc1ccc(COc2cc(-c3cccc(OC)c3)nc3ccc(NC(=O)c4ccc(N(C)C)cc4)cc23)cc1,76*,1,11,23,75*,49*,15
CC(=O)c1cccc(NS(=O)(=O)c2ccc(-c3cnc(C4CC4)o3)cc2)c1,x,-5,x,22,x,38*,38*
SMILES,Ba/F3 V617F tox,aSyn 5UTR inh,APP 5UTR inh,KLF5 inhibitor,BaF3 tox,IEC-6 tox,IEC-6 cytotox cf
COc1cc(/C=C2\N=C(c3ccccc3)NNC2=O)cc(OC)c1OC,72*,52,x,44,79*,59*,53*
COc1ccccc1NC(=O)NCC1CC1(Cl)Cl (stereo unspecified),x,-4,x,-21,x,5,x
COc1cccc(OC)c1C(=O)Nc1ccncc1,x,7,x,x,x,x,x
C[C@H](NC(=O)[C@@H]1Cc2ccccc2CN1C(=O)OC(C)(C)C)C(=O)NCc1ccco1,x,-26,x,-20,x,-6,x
Cc1ccc(NC(=O)C[n+]2cc(-c3ccc(C)cc3)n3c2CCC3)cc1,-4,x,x,-7,-1,-4,x
CCC(C)C(=O)N1CCc2cc(-c3csc(N)n3)ccc21 (stereo unspecified),6,-172,-86,-145,9,-2,x
O=C(OCc1cccc(Cl)c1)c1cc([N+](=O)[O-])ccc1N1CCOCC1,x,6,x,x,x,x,x
COc1ccc(Nc2nc(-c3sc(C)nc3C)cs2)c(OC)c1,x,-124,x,12,x,60*,40*
O=C(/C=C/c1ccco1)Nc1ccccn1,63*,12,-73,-112,56*,28*,58*
Cc1nnc(NC(=O)c2nc(S(=O)(=O)Cc3ccccc3)ncc2Cl)s1,x,-23,x,5,x,34*,-4
CCN(CC)CCn1c2ccccc2c2nc3ccc([N+](=O)[O-])cc3cc21,78*,57,x,10,76*,36*,32*
CCN(CC)S(=O)(=O)c1ccc(=O)[nH]c1,-6,9,-22,-45,5,-4,x
Cc1ccc2[nH]c3c(NCc4ccccc4)ncnc3c2c1,x,-95,x,-13,x,30*,17
Cc1nnc(N/N=C/c2cc(C)n(-c3ccc(F)cc3)c2C)n1N,2,-1,2,-12,5,99*,-4
Cc1ccc2c(CNCc3ccccc3)cc(=O)oc2c1,x,-65,x,40,x,28*,29*
Cc1cccc(CS(=O)(=O)c2ncc(Cl)c(C(=O)Nc3c(C)cccc3C)n2)c1,x,35,x,-12,x,35*,11
CCn1ncc(N2CCOCC2)c(Cl)c1=O,x,4,x,1,x,-4,x
Cc1onc(-c2ccccc2)c1C(=O)Nc1cc(C(F)(F)F)ccc1N1CCOCC1,84*,29,70*,44,81*,77*,50*
CC(C)C1C(C#N)=C(N)Oc2n[nH]c(-c3cccs3)c21 (stereo unspecified),5,-3,-7,-3,10,4,x
Clc1cccc(Cl)c1/C=C/c1ccn[nH]1,x,-232,x,-59,x,27*,9
N/C(=N\OC(=O)COc1ccc(Cl)cc1Cl)c1ccncc1,3,x,-175,-206,5,6,x
CCc1cc(C(=O)N/N=C/c2ccc(OC)cc2)c2ccccc2n1,x,-38,x,49,x,30*,17
